Screening data: PubChem, National Center for Advancing Translational Sciences (NCATS)
ATXN viability: Viability Counterscreen for Primary qHTS for Inhibitors of ATXN expression | S2 cells (HEK-293 line with an ATXN2-luciferase reporter) viability, CellTiter-Fluor protease fluorescence, 24 h | Potency, µM (series often up to 56.7 µM), most hits filed as cytotoxic | hit rate 0.49% among 400,000 | AID 651635, 2014; note: nearly all actives have a fitted effect of over 40% in size
ATXN2 expr inh: Primary qHTS for Inhibitors of ATXN expression | Potency, µM (doses to about 57 µM), for the others: at the highest dose activity change, negative = inhibition, actives largely listed as inhibitors | hit rate 0.72% among 360,000 | HEK-293 ATXN2-luciferase reporter, luminescence, 24 h | AID 1745845, 2022; note: % is set by controls: 0 for no effect and ±100 for the full control effect; nearly all actives have a fitted effect of over 55% in size
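qHTS (up to 57 uM final) was run with 24 h compound exposure of reporter cells at 37 °C. Each well was multiplexed: SteadyGlo luminescence measured ATXN2-luciferase expression after a fluorogenic Gly-Phe-AFC viability readout (25 uM final).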
Nrf2 block: Nrf2 qHTS screen for inhibitors. A549 ARE-Fluc reporter, luciferase luminescence, 18-24 h. Potency, µM (highest dose often 46 µM), for the others: at the highest dose activity change, negative = inhibition, actives largely listed as inhibitors. hit rate 2.1% among 360,000. AID 504444, 2011; note: % is set by controls: 0 for no effect and ±100 for the full control effect; nearly all actives have a fitted effect of over 60% in size
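Nrf2 function is reported as luminescence of an ARE-controlled luciferase in A549 cells. Compounds were tested at several concentrations, and a CellTiter-Fluor read on the same wells flagged cytotoxicity.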
A549 viability: Nrf2 qHTS screen for inhibitors: counterscreen for cytotoxicity; A549 ARE-Fluc cells, CellTiter-Fluor viability, 18-24 h; Potency, µM (doses to about 46 µM), without a hit: top-dose activity change, negative = cytotoxicity, most hits filed as inhibitors; hit rate 0.16% among 390,000; note: % is set by controls: 0 for no effect and ±100 for the full control effect
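A549 ARE_Fluc cells in 5% FBS OPTI-MEM were exposed to compounds in concentration-response for 18-24 h at 37 deg C. Viability was read by CellTiter-Fluor fluorescence (Ex 405/Em 525) after 30 min, before the luciferase read.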
HepG2 tox-1: qHTS for Inhibitors of TGF-b: Cytotox Counterscreen | hit rate 0.76% among 410,000 | HepG2 CAGA-GFP viability, ATP luminescence, 18 h | Potency, µM (titrated, usually from 46.1 µM), without a hit: top-dose activity change, negative = cytotoxicity, usual class: cytotoxic
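HepG2 CAGA-GFP cells (1000/well, DMEM with 1% FBS) received compound, then TGF-beta at 500 pg/mL final, and were incubated 18 hours at 37 degrees C. Viability was read by CellTiter-Glo luminescence. Media-only wells were set as complete cell-killing and DMSO as no toxicity.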
TGFb SMAD3 inh: qHTS for Inhibitors of TGF-b; HepG2 CAGA-GFP TGF-b/SMAD3 reporter, GFP fluorescence, 18 h; TGF-beta stimulated, 500 pg/mL final; Potency, µM (series often up to 46.1 µM), for inactives: at the top dose activity, negative = inhibition, most hits filed as inhibitors; hit rate 1.2% among 410,000; AID 588855, 2011; note: % is set by controls: 0 for no effect and ±100 for the full control effect; nearly all actives have a fitted effect of over 65% in size
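Inhibition was scored as loss of TGF-beta-induced (500 pg/mL final, 18 hours, 37 degrees C) GFP in HEPG2 cells carrying a CAGA-GFP reporter, in DMEM with 1% FBS. Well GFP was summed per cell; Activity was normalised to unstimulated and stimulated DMSO wells, then concentration-response fitting.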
TGFb confirm: qHTS for Inhibitors of TGF-b: Confirmation of Cherry Picks | shares compounds with TGFb SMAD3 inh | HepG2 CAGA-GFP TGF-b reporter, GFP fluorescence, 18 h; cells stimulated with TGF-beta, 500 pg/mL | Potency, µM (highest dose often 46.1 µM), for inactives: at the highest dose activity, negative = inhibition, usual class: inhibitors | hit rate 63% among 1,600; note: % is set by controls: 0 for no effect and ±100 for the full control effect; nearly all actives have a fitted effect of over 65% in size
HepG2 tox-2: qHTS for Inhibitors of TGF-b: Cytotox Counterscreen for Cherry Picks; shares compounds with TGFb SMAD3 inh; HepG2 CAGA-GFP viability, ATP luminescence, 18 h; cells stimulated with TGF-beta, 500 pg/mL; Potency, µM (highest dose often 46.1 µM), for inactives: top-dose activity, negative = cytotoxicity, usual class: inhibitors; hit rate 27% among 1,600; AID 720535, 2013; note: % is set by controls: 0 for no effect and ±100 for the full control effect; nearly all actives have a fitted effect of over 70% in size
TGFb CCL64 inh: qHTS for Inhibitors of TGF-b: CCL64 Cells Orthogonal Assay for Cherry Picks; shares compounds with TGFb SMAD3 inh; CCL64 CAGA-GFP reporter, TGF-b stimulated, GFP fluorescence, 18 h; Potency, µM (top dose mostly 46.1 µM), for inactives: at the top dose activity, negative = inhibition, usual class: inhibitors; hit rate 41% among 1,600; note: nearly all actives have a fitted effect of over 65% in size
COP TGFb inh: qHTS for Inhibitors of TGF-b: Hit Validation in HepG2 Cells using COP promoter; shares compounds with TGFb SMAD3 inh; HepG2 COP-GFP TGF-b reporter, GFP fluorescence, 18 h; cells stimulated by added recombinant TGF-beta; Potency, µM (highest dose often 46.1 µM), for inactives: at the highest dose activity, negative = inhibition, actives largely listed as inhibitors; hit rate 3% among 1,600; AID 720537, 2013; note: nearly all actives have a fitted effect of over 70% in size
Numbers without * were called inactive; i = inactive; ? = inconclusive; . = no result given; [ ] = dose if it differs, or a comment. Hits are enriched below; roughly 3.8% of the tested compounds scored in any of these assays. Calls come from the whole dose curve; as a rule, active = well fitted curve in the direction sought with a large enough effect; inconclusive = small, poorly fitted or top-dose-only effect, or another doubt; inactive = no such curve, though single readings can be large; an effect the other way counts as inactive or inconclusive. Potency is the fitted concentration of half-maximal effect.

SMILES	ATXN viability	ATXN2 expr inh	Nrf2 block	A549 viability	HepG2 tox-1	TGFb SMAD3 inh	TGFb confirm	HepG2 tox-2	TGFb CCL64 inh	COP TGFb inh
COc1ccccc1CNC(=O)C(Cc1c[nH]c2ccccc12)NC(=O)OCc1ccccc1 (centres undefined)	?	-3%	?	-16%	-10%	11µM*	?	?	?	25%
O=C1NCCN1CCNc1nc(NCc2ccccc2)nc2ccsc12	?	-3%	.	.	-47%	7.9µM*	15µM*	?	?	50%
COc1cc(Nc2nc(-c3ccccc3)c3cc(C)ccc3n2)cc(OC)c1OC	i	-11%	?	-11%	-15%	11µM*	18µM*	?	-78%	51%
COc1ccc(-c2ccc3c(c2)c(-c2cccs2)c(-c2cc(OC)cc(OC)c2)n3C)cc1	i	-2%	4%	-1%	-13%	-3%	.	.	.	.
COc1ccc(-c2ccc(C(=O)Nc3cccc(NS(C)(=O)=O)c3)c3occc23)c(C)c1	?	?	.	.	-21%	16µM*	10µM*	?	23µM*	35%
CCC(=O)N1c2ccccc2NC2=C(C(=O)CC(C)(C)C2)C1c1ccc(O)c(OC)c1 (centres undefined)	i	-4%	11%	3%	-28%	-4%	.	.	.	.
CC(=O)Nc1cc(OC(C)=O)c2nonc2c1OC(C)=O	.	?	15µM*	?	6.3µM*	2.8µM*	4.1µM*	7.3µM*	21µM*	9.2µM*
CCC(c1nnnn1-c1ccc2c(c1)OCCO2)N1CCN(Cc2c(F)cccc2Cl)CC1 (centres undefined)	i	-13%	.	.	.	.	.	.	.	.
Cc1cccc(N2CCN(C(=O)c3cn(C)c(=O)c4c3c3ccccc3n4C)CC2)c1C	i	?	.	-12%	-21%	10µM*	?	?	21µM*	50%
CC(Oc1cccnc1[N+](=O)[O-])C(=O)Nc1ccc(Cl)cn1 (centres undefined)	i	.	-4%	0%	0%	0%	.	.	.	.
O=C(c1cccc(S(=O)(=O)N2CCCCC2)c1)N1CCCCC1	i	5%	-4%	-10%	3%	-25%	.	.	.	.
CN(CC(=O)Nc1cccc(S(=O)(=O)N2CCCC2)c1)CC(=O)Nc1ccc(Cl)c(C(F)(F)F)c1	?	?	26µM*	?	-14%	16µM*	16µM*	?	29µM*	60%
CCCS(=O)(=O)NC(=O)C1(C)CCN(C(=O)c2cccc(C(F)(F)F)c2)C1 (centres undefined)	i	2%	.	.	-3%	-8%	.	.	.	.
Cc1ccc(C(=O)Nc2ccc(NC(=O)c3cccs3)cc2)cc1C	i	14%	?	-14%	4%	2%	.	.	.	.
Cc1ccc(OCC(=O)NCCc2nc3ccccc3[nH]2)c(C)c1	i	-2%	?	0%	-21%	-1%	.	.	.	.
CCc1noc(C)c1C(=O)Nc1nc(-c2ccc(Cl)cc2Cl)cs1	?	-34%	?	0%	-5%	11µM*	15µM*	15µM*	?	46%
CC1=C(C(=O)N2CCOCC2)CC(CC(=O)NC2CCCCC2)C(=O)N1Cc1ccc(F)cc1 (centres undefined)	i	-6%	.	.	4%	1%	.	.	.	.
CC(=O)Nc1ccccc1-c1nc(CNC(=O)c2ccc(-n3cccn3)cc2)c(C)o1	i	.	.	.	.	.	.	.	.	.
CCOc1ccc2nc3cc(NCc4ccc(OC)cc4)ccc3c(N)c2c1	i	.	?	-9%	10µM*	7.9µM*	3.3µM*	7.3µM*	?	45%
COc1cc(C2c3cc4c(cc3OC(NCc3ccccc3)C2C)OCO4)cc(OC)c1OC (centres undefined)	?	-19%	3%	-3%	-105%	2.8µM*	7.3µM*	0%	?	-16%
COc1ccc(/C=N/n2cnc3c([nH]c4ccc(F)cc43)c2=O)cc1CN1CCCC1	i	.	-4%	2%	7.1µM*	7.1µM*	16µM*	23µM*	23µM*	?
CNS(=O)(=O)c1ccc(C(C)(C)C)cc1	i	5%[11.3 µM]	3%	-3%	12%	14%	.	.	.	.
CCc1nc2ccc(C(=O)N3CCN(c4cccc(C(F)(F)F)c4)CC3)cc2nc1CC	i	-19%	-22%	-1%	-12%	20µM*	?	-24%	?	16%
O=S(=O)(c1ccccc1)N1CCC(O)(CSc2ccccc2)CC1	i	-27%	?	-11%	-9%	-13%	.	.	.	.
Fc1cccc(CCN2C(=S)NC[C@@H]2CC2CCCCC2)c1	?	0%	-25%	0%	-34%	14µM*	16µM*	-16%	?	-23%
CCCc1cc(=O)[nH]c(SCC(=O)c2cc(C)n(C(C)COC)c2C)n1 (centres undefined)	i	18%	-28%	.	-28%	?	.	.	.	.
